Legend:
[1] = target: T1, Mitogen-activated protein kinase 13 (Homo sapiens) (UniProt O15264); conditions: at 1 µM
T1 sequence (whole entry): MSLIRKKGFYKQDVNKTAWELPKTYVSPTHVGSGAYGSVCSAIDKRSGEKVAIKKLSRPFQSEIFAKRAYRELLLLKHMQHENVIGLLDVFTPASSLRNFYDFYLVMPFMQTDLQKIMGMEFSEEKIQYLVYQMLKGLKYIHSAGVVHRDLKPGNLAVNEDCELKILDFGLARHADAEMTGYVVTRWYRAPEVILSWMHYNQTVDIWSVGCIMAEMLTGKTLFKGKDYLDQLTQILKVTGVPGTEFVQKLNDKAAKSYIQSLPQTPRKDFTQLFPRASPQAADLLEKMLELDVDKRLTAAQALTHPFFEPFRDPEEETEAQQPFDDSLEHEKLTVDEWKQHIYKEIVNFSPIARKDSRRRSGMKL

[2] = target: T1, Mitogen-activated protein kinase 13 (Homo sapiens); conditions: at 10 µM
[3] = target: T2, Serine/threonine-protein kinase Sgk1 (Homo sapiens) (UniProt O00141); conditions: at 1 µM
T2 sequence (whole entry): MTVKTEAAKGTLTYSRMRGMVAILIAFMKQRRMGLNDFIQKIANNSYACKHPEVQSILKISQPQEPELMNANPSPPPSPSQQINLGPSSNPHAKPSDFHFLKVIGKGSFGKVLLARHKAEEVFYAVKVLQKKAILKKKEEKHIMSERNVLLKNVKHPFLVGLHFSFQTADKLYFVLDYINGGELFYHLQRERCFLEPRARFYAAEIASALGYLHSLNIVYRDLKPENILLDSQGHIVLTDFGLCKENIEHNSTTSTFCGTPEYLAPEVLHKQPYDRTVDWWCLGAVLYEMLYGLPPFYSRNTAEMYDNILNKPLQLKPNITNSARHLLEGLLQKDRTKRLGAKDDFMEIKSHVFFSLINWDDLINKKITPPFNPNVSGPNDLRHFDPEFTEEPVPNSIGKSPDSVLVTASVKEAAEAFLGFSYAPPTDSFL

[4] = target: T2, Serine/threonine-protein kinase Sgk1 (Homo sapiens); conditions: at 10 µM
[5] = target: Serine/threonine-protein kinase SIK1 (Homo sapiens) (UniProt P57059); conditions: at 1 µM
[6] = target: Serine/threonine-protein kinase SIK1 (Homo sapiens) (UniProt P57059); conditions: at 10 µM
[7] = target: SRSF protein kinase 1 (Homo sapiens) (UniProt Q96SB4); conditions: at 10 µM
[8] = target: SRSF protein kinase 2 (Homo sapiens) (UniProt P78362); conditions: at 1 µM
[9] = target: SRSF protein kinase 2 (Homo sapiens) (UniProt P78362); conditions: at 10 µM
[10] = target: Serine/threonine-protein kinase 33 (Homo sapiens) (UniProt Q9BYT3); conditions: at 1 µM
[11] = target: Serine/threonine-protein kinase 33 (Homo sapiens) (UniProt Q9BYT3); conditions: at 10 µM
[12] = target: Tyrosine-protein kinase SYK (Homo sapiens) (UniProt P43405); conditions: at 1 µM
[13] = target: Mitogen-activated protein kinase 11 (Homo sapiens) (UniProt Q15759); conditions: at 1 µM
[14] = target: Mitogen-activated protein kinase 11 (Homo sapiens) (UniProt Q15759); conditions: at 10 µM
[15] = target: T3, Serine/threonine-protein kinase Sgk2 (Homo sapiens) (UniProt Q9HBY8); conditions: at 1 µM
T3 sequence (whole entry): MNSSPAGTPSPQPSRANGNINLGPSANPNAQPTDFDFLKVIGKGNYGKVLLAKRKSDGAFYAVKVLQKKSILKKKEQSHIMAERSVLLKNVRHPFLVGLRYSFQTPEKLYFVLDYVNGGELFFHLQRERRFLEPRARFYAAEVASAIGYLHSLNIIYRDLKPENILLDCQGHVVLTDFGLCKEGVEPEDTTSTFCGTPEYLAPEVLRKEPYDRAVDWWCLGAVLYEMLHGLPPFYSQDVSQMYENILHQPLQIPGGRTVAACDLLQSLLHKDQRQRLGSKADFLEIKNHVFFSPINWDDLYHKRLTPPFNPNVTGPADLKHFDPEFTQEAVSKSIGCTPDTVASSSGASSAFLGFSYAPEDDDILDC

[16] = target: T3, Serine/threonine-protein kinase Sgk2 (Homo sapiens); conditions: at 10 µM
[17] = target: T4, Serine/threonine-protein kinase Sgk3 (Homo sapiens) (UniProt Q96BR1); conditions: at 10 µM
T4 sequence (whole entry): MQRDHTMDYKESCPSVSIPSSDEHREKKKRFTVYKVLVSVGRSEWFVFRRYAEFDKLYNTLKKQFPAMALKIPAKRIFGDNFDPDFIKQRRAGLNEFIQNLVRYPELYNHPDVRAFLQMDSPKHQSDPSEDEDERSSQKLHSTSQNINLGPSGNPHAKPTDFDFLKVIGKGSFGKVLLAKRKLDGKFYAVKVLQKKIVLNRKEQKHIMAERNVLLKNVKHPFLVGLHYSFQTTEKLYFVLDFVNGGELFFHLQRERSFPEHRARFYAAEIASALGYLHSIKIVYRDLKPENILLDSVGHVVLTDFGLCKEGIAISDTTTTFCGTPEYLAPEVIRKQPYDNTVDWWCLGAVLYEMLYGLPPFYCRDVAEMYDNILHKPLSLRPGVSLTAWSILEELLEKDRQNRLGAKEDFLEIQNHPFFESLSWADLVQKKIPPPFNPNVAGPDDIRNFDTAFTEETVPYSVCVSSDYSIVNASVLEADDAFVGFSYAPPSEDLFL

[18] = target: SRSF protein kinase 1 (Homo sapiens) (UniProt Q96SB4); conditions: at 1 µM
[19] = target: Serine/threonine-protein kinase PLK2 (Homo sapiens) (UniProt Q9NYY3); conditions: at 1 µM
[20] = target: Serine/threonine-protein kinase PLK2 (Homo sapiens) (UniProt Q9NYY3); conditions: at 10 µM

Chain of Mitogen-activated protein kinase 11 (Homo sapiens) (Q15759 whole entry): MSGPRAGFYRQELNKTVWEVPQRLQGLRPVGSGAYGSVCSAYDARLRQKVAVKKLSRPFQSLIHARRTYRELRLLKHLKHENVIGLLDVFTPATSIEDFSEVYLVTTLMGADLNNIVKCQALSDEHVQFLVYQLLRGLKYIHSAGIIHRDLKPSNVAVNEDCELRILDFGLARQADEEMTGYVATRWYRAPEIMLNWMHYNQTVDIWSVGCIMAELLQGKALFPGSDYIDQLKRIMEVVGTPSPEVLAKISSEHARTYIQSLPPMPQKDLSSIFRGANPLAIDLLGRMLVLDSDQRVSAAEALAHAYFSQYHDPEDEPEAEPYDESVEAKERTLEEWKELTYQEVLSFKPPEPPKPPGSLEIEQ
Chain of SRSF protein kinase 1 (Homo sapiens) (Q96SB4 whole entry): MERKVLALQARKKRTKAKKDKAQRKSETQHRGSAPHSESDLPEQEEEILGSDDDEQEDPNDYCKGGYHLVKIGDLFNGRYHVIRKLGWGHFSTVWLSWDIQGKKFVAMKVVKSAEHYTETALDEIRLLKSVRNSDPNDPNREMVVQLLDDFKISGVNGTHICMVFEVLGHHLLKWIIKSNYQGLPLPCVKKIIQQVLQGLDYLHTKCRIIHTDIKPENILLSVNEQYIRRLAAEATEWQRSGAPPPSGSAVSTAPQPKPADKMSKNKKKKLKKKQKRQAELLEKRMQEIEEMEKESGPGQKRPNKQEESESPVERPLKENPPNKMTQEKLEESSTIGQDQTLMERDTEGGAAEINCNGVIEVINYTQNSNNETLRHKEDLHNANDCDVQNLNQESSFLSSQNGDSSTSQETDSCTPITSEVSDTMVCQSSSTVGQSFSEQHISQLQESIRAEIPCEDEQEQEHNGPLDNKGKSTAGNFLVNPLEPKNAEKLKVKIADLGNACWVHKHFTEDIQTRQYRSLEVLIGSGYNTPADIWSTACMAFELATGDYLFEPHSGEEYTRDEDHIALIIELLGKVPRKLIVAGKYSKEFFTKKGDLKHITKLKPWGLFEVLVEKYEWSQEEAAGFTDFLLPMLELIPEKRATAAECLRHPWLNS
Chain of Serine/threonine-protein kinase PLK2 (Homo sapiens) (Q9NYY3 whole entry, looked up): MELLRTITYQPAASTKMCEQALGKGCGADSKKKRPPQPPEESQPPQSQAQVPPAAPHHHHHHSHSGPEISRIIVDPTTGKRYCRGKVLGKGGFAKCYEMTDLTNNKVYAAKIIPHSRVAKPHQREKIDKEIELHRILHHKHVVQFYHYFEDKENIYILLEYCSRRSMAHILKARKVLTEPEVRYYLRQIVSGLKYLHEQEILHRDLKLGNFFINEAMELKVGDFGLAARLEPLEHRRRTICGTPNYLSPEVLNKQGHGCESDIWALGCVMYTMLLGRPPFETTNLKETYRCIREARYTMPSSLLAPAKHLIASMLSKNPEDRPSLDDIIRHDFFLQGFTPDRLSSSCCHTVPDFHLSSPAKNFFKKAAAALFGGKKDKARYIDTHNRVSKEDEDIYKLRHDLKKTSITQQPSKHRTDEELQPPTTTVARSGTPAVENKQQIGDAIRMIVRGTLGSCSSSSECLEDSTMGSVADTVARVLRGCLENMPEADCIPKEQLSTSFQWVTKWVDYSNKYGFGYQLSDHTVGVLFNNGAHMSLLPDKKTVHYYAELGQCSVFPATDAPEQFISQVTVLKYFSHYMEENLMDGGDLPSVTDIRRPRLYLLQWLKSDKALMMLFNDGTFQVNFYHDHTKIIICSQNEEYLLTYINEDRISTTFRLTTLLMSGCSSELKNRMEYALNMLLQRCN
Chain of Serine/threonine-protein kinase SIK1 (Homo sapiens) (P57059 whole entry): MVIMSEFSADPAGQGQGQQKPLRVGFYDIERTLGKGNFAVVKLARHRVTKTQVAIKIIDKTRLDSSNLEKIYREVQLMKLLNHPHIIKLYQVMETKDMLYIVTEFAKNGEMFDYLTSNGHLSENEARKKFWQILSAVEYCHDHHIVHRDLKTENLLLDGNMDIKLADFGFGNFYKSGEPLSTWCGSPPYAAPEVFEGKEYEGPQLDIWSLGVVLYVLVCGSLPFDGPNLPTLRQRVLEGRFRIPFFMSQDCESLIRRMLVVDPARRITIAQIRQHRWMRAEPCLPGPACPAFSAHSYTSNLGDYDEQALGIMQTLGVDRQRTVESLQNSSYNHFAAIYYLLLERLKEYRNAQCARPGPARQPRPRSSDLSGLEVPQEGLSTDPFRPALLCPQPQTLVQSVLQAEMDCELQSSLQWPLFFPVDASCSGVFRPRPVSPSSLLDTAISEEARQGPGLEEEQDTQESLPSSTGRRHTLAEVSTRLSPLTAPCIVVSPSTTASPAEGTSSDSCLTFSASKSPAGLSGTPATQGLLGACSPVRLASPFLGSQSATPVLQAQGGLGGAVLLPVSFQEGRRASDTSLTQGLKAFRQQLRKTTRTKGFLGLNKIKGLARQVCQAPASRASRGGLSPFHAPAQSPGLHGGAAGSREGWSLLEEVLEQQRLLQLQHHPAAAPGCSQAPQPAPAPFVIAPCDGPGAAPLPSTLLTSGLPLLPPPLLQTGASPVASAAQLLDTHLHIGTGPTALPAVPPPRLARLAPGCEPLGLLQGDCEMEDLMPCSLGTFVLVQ
Chain of SRSF protein kinase 2 (Homo sapiens) (P78362 whole entry, looked up): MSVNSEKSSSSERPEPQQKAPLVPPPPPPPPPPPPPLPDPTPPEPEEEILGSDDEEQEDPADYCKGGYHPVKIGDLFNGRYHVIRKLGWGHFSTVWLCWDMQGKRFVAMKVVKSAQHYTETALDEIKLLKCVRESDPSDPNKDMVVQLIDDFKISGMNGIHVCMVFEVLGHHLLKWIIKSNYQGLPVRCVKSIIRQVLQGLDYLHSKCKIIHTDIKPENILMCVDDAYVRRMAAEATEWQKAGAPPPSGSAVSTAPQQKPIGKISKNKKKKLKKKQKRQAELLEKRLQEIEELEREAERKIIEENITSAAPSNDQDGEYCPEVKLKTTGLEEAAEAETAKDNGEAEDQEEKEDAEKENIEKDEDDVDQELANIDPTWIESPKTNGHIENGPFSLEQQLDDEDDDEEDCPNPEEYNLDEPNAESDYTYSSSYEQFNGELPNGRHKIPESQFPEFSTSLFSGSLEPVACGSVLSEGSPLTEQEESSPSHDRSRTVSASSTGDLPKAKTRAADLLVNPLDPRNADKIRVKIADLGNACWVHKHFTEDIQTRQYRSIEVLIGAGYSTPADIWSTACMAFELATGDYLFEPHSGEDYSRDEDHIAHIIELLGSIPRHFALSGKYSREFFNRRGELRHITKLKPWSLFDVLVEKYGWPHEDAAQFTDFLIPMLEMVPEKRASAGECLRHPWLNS
Chain of Serine/threonine-protein kinase 33 (Homo sapiens) (Q9BYT3 whole entry, looked up): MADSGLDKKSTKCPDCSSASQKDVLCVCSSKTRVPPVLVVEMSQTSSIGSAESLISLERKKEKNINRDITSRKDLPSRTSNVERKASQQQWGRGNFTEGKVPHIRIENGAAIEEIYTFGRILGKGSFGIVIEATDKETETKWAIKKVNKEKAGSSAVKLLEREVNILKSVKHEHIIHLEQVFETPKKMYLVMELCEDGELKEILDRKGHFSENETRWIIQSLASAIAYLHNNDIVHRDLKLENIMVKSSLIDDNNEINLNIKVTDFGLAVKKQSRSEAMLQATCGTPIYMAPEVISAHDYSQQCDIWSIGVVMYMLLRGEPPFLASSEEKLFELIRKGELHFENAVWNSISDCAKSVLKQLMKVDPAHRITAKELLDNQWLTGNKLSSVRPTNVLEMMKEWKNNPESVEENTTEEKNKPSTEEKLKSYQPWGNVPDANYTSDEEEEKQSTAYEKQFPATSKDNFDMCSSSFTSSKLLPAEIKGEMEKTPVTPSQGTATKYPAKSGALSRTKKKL

Structure (SMILES) | residual activity [1] | residual activity [2] | residual activity [3] | residual activity [4] | residual activity [5] | residual activity [6] | residual activity [7] | residual activity [8] | residual activity [9] | residual activity [10] | residual activity [11] | residual activity [12] | residual activity [13] | residual activity [14] | residual activity [15] | residual activity [16] | residual activity [17] | residual activity [18] | residual activity [19] | residual activity [20]
CCN(CC)C(=O)c1ccc(Nc2nc(OCC3CCCCC3)c3nc[nH]c3n2)cc1 | 99% | 64% | 77% | 61% | 37% | 4% | 43% | 74% | 31% | 82% | 18% | 64% | – | – | – | – | – | – | – | –
Cc1nc2cc3nc(-c4cccs4)cnc3cc2n1C | 112% | 103% | 113% | – | 100% | 88% | 107% | 98% | 86% | 106% | 100% | 131% | 100% | 97% | 104% | 64% | 98% | 99% | 102% | 95%
CC(C)n1cnc2/c(=N/c3cccc(Cl)c3)nc(NCCO)[nH]c21 | 103% | 99% | 89% | 110% | 90% | 28% | -2% | 27% | 2% | 78% | 28% | 79% | 101% | 94% | 105% | 83% | 82% | 41% | 61% | 22%
CCOc1cc2ncnc(Nc3cccc(Br)c3)c2cc1OCC | 91% | 90% | 107% | 89% | 83% | 102% | 91% | 102% | 91% | – | 92% | 111% | 94% | 50% | 68% | 60% | 73% | 83% | 99% | 88%
Oc1n[nH]c2nnc(-c3c(-c4ccccc4)nn4ccccc34)cc12 | 96% | 96% | 69% | 86% | 109% | 89% | 96% | 101% | 98% | 95% | 86% | 106% | 94% | 91% | 96% | 80% | 81% | 97% | 97% | 99%
COc1cc2ncnc(Nc3ccc(Oc4ccccc4)cc3)c2cc1OC | 110% | 96% | – | – | 66% | 8% | 90% | 105% | 90% | 98% | 88% | 110% | 102% | 90% | – | – | 125% | 106% | 104% | 105%
c1ccc(-c2n[nH]cc2-c2ccnc3ccccc23)nc1 | 106% | 101% | 97% | 95% | 99% | 104% | 108% | – | 87% | 97% | 94% | – | 99% | 76% | – | 69% | – | 106% | 102% | 96%
Cc1ccc(S(=O)(=O)/C=C/C#N)cc1 | 104% | 103% | 76% | 104% | 81% | 97% | 93% | 95% | 95% | 103% | 96% | 104% | – | 104% | 97% | 101% | 81% | 101% | 98% | 85%
Cc1cncc2cccc(S(=O)(=O)N3CCCN(C(=O)CN)C[C@H]3C)c12 | 97% | 98% | 88% | – | 84% | 90% | – | 94% | 94% | – | – | – | 100% | 95% | – | – | 88% | – | – | 93%
CO[C@H]1C[C@@H]2CC[C@@H](C)[C@@](O)(O2)C(=O)C(=O)N2CCCC[C@H]2C(=O)O[C@H]([C@H](C)C[C@@H]2CC[C@@H](O)[C@H](OC)C2)CC(=O)[C@H](C)/C=C(\C)[C@@H](O)[C@@H](OC)C(=O)[C@H](C)C[C@H](C)/C=C/C=C/C=C/1C | 110% | 95% | 93% | 213% | 101% | 81% | 108% | 99% | 92% | 92% | 107% | 106% | 97% | 103% | 124% | 149% | 148% | 103% | 104% | 103%
O=C1Nc2ccccc2/C1=C1/Nc2ccccc2/C1=N\OCCC(O)CO (configuration not stated) | – | 75% | 67% | 29% | 46% | 30% | – | 80% | 38% | 37% | 7% | 32% | – | 77% | 63% | 47% | 69% | – | – | 76%
COc1cc2ncc(-c3ccccc3)nc2cc1OC | – | – | 98% | 95% | – | – | – | – | 90% | – | – | – | – | – | 96% | 76% | – | – | – | –
COc1cccc(-c2cc(=O)c3ccccc3o2)c1N | 99% | 96% | 79% | 120% | 140% | 124% | 109% | 104% | 88% | 100% | 97% | 104% | 101% | 92% | 89% | 95% | 86% | 104% | 108% | 104%
